The list is not random: actives were taken first. Their share in the collection is about 19%.
TDP1 cell CPT – DT40-hTDP1 cell growth loss with CPT. chicken DT40 Tdp1-/-;hTDP1 cells + 20 nM CPT, ATP luminescence, 48 h. Potency, µM (titrated, usually from 46.2 µM), for the others: at the top dose activity change, negative = growth inhibition, hits mostly inhibitors. 420,000 tested, 12% active. AID 686979; note: potency is the fitted concentration of half-maximal effect; nearly all actives have a fitted effect of over 55% in size
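Cell growth measured by CellTiter-Glo luminescence after a minimum 48 h, 37 C compound exposure with 20 nM CPT in Tdp1-knockout DT40 cells stably expressing hTDP1, seeded 400/well; qHTS titration format.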
uPA surface inh – cell surface uPA generation inhibition. cell surface uPA generation assay, qHTS. Potency, µM (titrated, usually from 38.3 µM), without a hit: at the top dose activity change, negative = inhibition, actives largely listed as inhibitors. 330,000 tested, 0.31% active. AID 540303; active = well fitted inhibition curve with a large enough effect; inconclusive = small, poorly fitted or top-dose-only effect; inactive = no such curve, though single readings can be large or run the other way; tested in mouse RAW 264.7 cells; note: potency is the fitted concentration of half-maximal effect; nearly all actives have a fitted effect of over 55% in size
IL1B secr inh – blocks inflammasome-driven IL-1 beta release; THP-1 LPS/ATP IL-1B secretion, AlphaLISA, 16 h; hits give low values; AID 743279; 360,000 tested, 4.7% active; activity change, % at 57.5 µM; in the data active = activity change below about -50%; inconclusive = mostly about -30% to -49%
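THP-1 cells pretreated 1 hr with compounds (up to 57.5 uM final), then stimulated with LPS (250 ng/mL final) plus ATP (1.25 mM final); secreted IL-1B measured by AlphaLISA after 16 hr, decreased signal indicating inhibition.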
HT1080NT lethal – kills 2HG-producing HT-1080-NT fibrosarcoma cells; 360,000 tested, 1.6% active; Potency, µM (highest dose often 46.1 µM), inactives show at the highest dose activity, negative = less viability, usual class: cytotoxic; HT-1080-NT fibrosarcoma viability, CellTiter-Glo ATP luminescence, 48 h;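 note: NT is the 2HG producing partner of a matched IDH1 knockdown line; potency is the fitted concentration of half-maximal effect; 0% = DMSO-treated cells and -100% = media-only wells without cells; nearly all actives have a fitted effect of over 55% in size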
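HT-1080-NT fibrosarcoma cells (2HG-overproducing), 750 cells/well in RPMI with 5% FBS, dosed after 2 h and incubated 48 h at 37C. CellTiter-Glo luminescence normalized to DMSO and no-cell wells; concentration-response curves fitted and classed.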
HT1080 IDH1KD tx – kills HT-1080 cells with IDH1 knockdown | HT-1080 IDH1 knockdown viability, ATP luminescence, 48 h | Potency, µM (series often up to 46.1 µM), without a hit: at the highest dose activity, negative = toxicity, actives largely listed as cytotoxic | 360,000 tested, 2% active;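 note: potency is the fitted concentration of half-maximal effect; 0% = DMSO wells and -100% = cell-free medium wells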
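In this qHTS, HT-1080 cells depleted of IDH1 are exposed for 48 h at 37 °C to compound titrations. Toxicity is scored from CellTiter-Glo luminescence, with DMSO as full viability and medium alone as none.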
DT40 TDP1 no CPT – qHTS for Inhibitors of human tyrosyl-DNA phosphodiesterase 1 (TDP1): qHTS in cells in absence of CPT. DT40 Tdp1-/- hTDP1 cells, no CPT, ATP luminescence, 48 h. Potency, µM (series often up to 46.2 µM), for the others: at the top dose activity change, negative = growth inhibition, usual class: inhibitors. 420,000 tested, 15% active. AID 686978, 2013; note: potency is the fitted concentration of half-maximal effect; nearly all actives have a fitted effect of over 55% in size
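Chicken DT40 Tdp1-/- cells complemented with human TDP1, screened without camptothecin (DMSO vehicle only), 400 cells/well. Compounds pin-transferred, cells incubated at 37 °C for at least 48 hr. Growth read as ATP-dependent luminescence (CellTiter-Glo, 30 min at RT).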
Numbers without * were called inactive; ? = inconclusive; . = no result given; [ ] = another dose, or the depositor's remark. Unless noted, calls come from the whole dose curve; as a rule, active = well fitted curve in the direction sought with a large enough effect; inconclusive = small, poorly fitted or top-dose-only effect, or another doubt; inactive = no such curve, though single readings can be large; an effect the other way counts as inactive or inconclusive. Unless noted, % is set by controls: 0 for no effect and ±100 for the full control effect.

SMILES	TDP1 cell CPT	uPA surface inh	IL1B secr inh	HT1080NT lethal	HT1080 IDH1KD tx	DT40 TDP1 no CPT
COc1cccc(-c2cc(N(C)Cc3ccco3)ncn2)c1	-25%	.	.	.	.	-19%
CN(CC(=O)NCc1ccccc1F)S(=O)(=O)c1ccc(Cl)cc1	-7%	-7%	-13	0%	-10%	?
Cn1cc(CNCc2ccc(OC(F)(F)F)cc2)c(-c2ccc3c(c2)OCCO3)n1	7.3µM*	-66%	-25	21µM*	-6%	2.6µM*
Cc1cc(-n2c(C)cc(C(=O)CSc3nc4ccccc4c(=O)n3Cc3ccco3)c2C)no1	23µM*	4%	5	-2%	-4%	21µM*
C=C1C(=O)O[C@H]2C[C@]3(C)C([C@@H](OC(=O)/C(C)=C/C)[C@H]12)[C@](C)(O)CC[C@H]3O (some centres undefined)	15µM*	?	-58*	?	?	8.2µM*
CC(=O)c1ccc(NC(=O)COC(=O)CCC2CCCC2)cc1	-18%	1%	-3	15%	1%	-10%
C=CCS/C(=N\n1cnc2ccccc2c1=O)N1CCCCC1	26µM*	0%	18	4%	-3%	18µM*
Cc1cc(F)ccc1NC(=O)Cn1nc(N2CCN(c3ccccc3)CC2)ccc1=O	1%	.	.	.	.	-25%
Nc1ccc(NC(=O)c2ccccc2)c2c1C(=O)c1ccccc1C2=O	13µM*	2%	18	-3%	-4%	16µM*
C=CCOc1c(CNc2ccc(S(N)(=O)=O)cc2)cccc1OC	?	-2%	?	-10%	-10%	18µM*
CCCCCCNC(=O)N1C/C=C\C(c2ccc(OC)cc2)N(Cc2ccc(F)cc2)C(=O)C1 (centres undefined)	?	15%	16	0%	-5%	23µM*
CN(Cc1ccc2c(c1)CCCN2C)C(=O)[C@H]1O[C@@H](n2cnc3c(N)ncnc32)[C@H](O)[C@@H]1O	-27%	.	-19	1%	9%	?
Cc1onc(-c2ccccc2)c1CNC(=O)Nc1cccc(Cl)c1	?	-6%	-66*	-6%	?	?
Cc1ccc(NC(=O)CCC(=O)NNC(=S)Nc2ccc(F)cc2F)cc1C	3%	-11%	32	-22%	1%	22%
COc1ccccc1CNC(=O)c1cccc(S(=O)(=O)N2CCN(c3ccc(F)cc3)CC2)c1	?	-23%	-7	-7%	-12%	12µM*
C[C@@H](NCc1cc(Br)cc2[nH]c(=O)c(=O)[nH]c12)P(=O)(O)O	-14%	.	.	.	.	-10%
CCOc1ccc(N/C(=N/c2nc(C)cc(C)n2)NC(C)=O)cc1	-15%	-1%	-5	15%	8%	?
O=c1c(-c2ccc(Br)cc2)[n+]([O-])c2ccccc2n1OCc1ccccn1	?	1%	27	4%	15%	?
CC(C)CNC(=O)N1[C@H](c2cccs2)[C@@H](C)C(=O)[C@@H](C)[C@@H]1c1cccs1	18µM*	.	.	.	.	?
CN(C)CCCN(C(=O)c1ccc(Br)s1)c1nc2cc3c(cc2s1)OCO3	9.2µM*	-3%	-101*	?	?	15µM*
CNc1cccc(-c2cc(OC)ccc2OC)n1	?	.	25	5%	8%	?
Cc1ccccc1Cn1c(=O)c2c(nc3n2CCCN3Cc2ccccc2)n(C)c1=O	21µM*	2%	-1	-7%	-14%	?
CCCS(=O)(=O)c1nc(S(=O)(=O)c2ccc(C)cc2)c(N2CCOCC2)s1	?	?	-74*	1%	10%	?
CN(CC(=O)Nc1cccc(S(=O)(=O)N(C)c2ccccc2)c1)Cc1cccs1	?	.	0	-3%	-16%	?
CC(C)Cc1ccc(CN2CCCC(NC(=O)Cn3cnnn3)C2)cc1 (centres undefined)	?	9%	-1	-11%	0%	-64%
SMILES	TDP1 cell CPT	uPA surface inh	IL1B secr inh	HT1080NT lethal	HT1080 IDH1KD tx	DT40 TDP1 no CPT
O=C(c1ccc(Cl)c(S(=O)(=O)N2CCCCC2)c1)N1CCCC(C(F)(F)F)C1 (centres undefined)	-21%	-7%	33	-3%	-4%	?
OC[C@H]1O[C@@H](n2cnc3c(NCc4ccccc4)ncnc32)[C@H](O)[C@@H]1O	2.7µM*	.	.	.	.	1.9µM*
CC(=O)N1CCc2cc(S(=O)(=O)NCCC(=O)NCCc3ccc(Cl)cc3)ccc21	16µM*	-15%	-6	11%	3%	?
COc1ccccc1NC(=O)CSc1nccc(-c2ccco2)n1	-24%	0%	2	3%	7%	-19%
O=S(=O)(Nc1c(O)ccc2ccccc12)c1ccccc1	?	?	-15	-6%	-10%	16µM*
CCOc1ccccc1NC(=O)CSC1=Nc2ccccc2C2=NC(CC(=O)NC3CCCCC3)C(=O)N12 (centres undefined)	21µM*	.	.	.	.	21µM*
COc1ccc(NC(=O)Cc2coc3cc(C)c(C(C)C)cc23)cc1S(=O)(=O)N1CCOCC1	12µM*	1%	11	-11%	-26%	12µM*
O=C(CSc1nccn1Cc1ccc(F)cc1)Nc1nc2ccccc2s1	18µM*	.	.	.	.	23µM*
Cc1noc(C)c1C(=O)OC(C)C(=O)c1ccc(C(C)(C)C)cc1 (centres undefined)	-14%	.	13	12%	14%	-26%
Cc1cc(CNC(=O)c2cccc([N+](=O)[O-])c2C)c2ccccc2n1	10µM*	-3%	-10	-29%	-21%	12µM*
Cc1ccc(NC(=O)c2cc(S(=O)(=O)N3CCc4ccccc43)cn2C)cc1C	?	-24%	-20	?	-12%	?
Cc1ccc(N2CC(NC(=O)C3CC3)CC2=O)cc1C (centres undefined)	23%	.	.	.	.	-8%
Cc1ccc(-c2nnc(Nc3cccc(O)c3)c3ccccc23)cc1S(=O)(=O)N1CCOCC1	?	.	.	.	.	12µM*
CNS(=O)(=O)c1cccc(C(=O)OCC(=O)c2cc(C)n(-c3ccc4c(c3)OCO4)c2C)c1	-11%	2%	10	-5%	-10%	-29%
CCCCNC(=O)C1C(c2ccccc2)=Nc2ccccc2N1C(=O)c1ccc(C(F)(F)F)cc1 (centres undefined)	?	.	-6	?	?	15µM*
Cc1cccc(NC(=S)N/N=C/C(C)c2ccccc2)c1C (centres undefined)	-26%	-1%	-103*	-3%	-28%	?
CC1=C(C(N)=O)C(c2cccc(C)c2)n2nc(-c3ccc(Cl)cc3)nc2N1 (centres undefined)	21µM*	.	.	.	.	?
O=C(CN1CCCCC1)NC(=O)NC1CCCC1	0%	-3%	19	8%	26%	2%
COc1cccc(N(C(=O)c2cnccn2)C(C(=O)NC2CCCCC2)c2ccc(Cl)cc2)c1 (centres undefined)	-18%	-1%	-10	-26%	-27%	-21%
Fc1ccc(-n2ncc3c(N4CCCCCC4)ncnc32)cc1	12µM*	.	.	.	.	?
CCOc1ccccc1NC(=O)CCC(=O)Nc1ccc2nc(N3CCN(C)CC3)cc(C)c2c1	-17%	5%	?	-2%	13%	-9%
